A short description of test [1]: A549 cell viability effects, profiling panel, calcein-AM fluorescence, 48 h, basal (AID 1162). The conditions noted are these: higher = more signal.
Test [2] can be described thus: adipocyte viability effects, profiling panel, cell-based, 3T3-L1 adipocytes, calcein-AM fluorescence, 48 h, basal (AID 1163). Particulars: 3T3-L1 adipocytes viability, higher = more signal.
Test [3] can be described thus: HepG2 cell viability effects, profiling panel, calcein-AM fluorescence, 48 h, basal (AID 1164). The conditions noted are these: higher = more signal.
Test [4] can be described thus: MM1S cell viability effects, profiling panel, calcein-AM fluorescence, 48 h, basal (AID 1165).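 Also: viability of MM1S multiple myeloma cells under basal unstimulated conditions.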 Particulars: higher = more signal.
A short description of test [5]: basal RPMI8226 viability, no added stimulus, profiling panel, cell-based, calcein-AM fluorescence, 48 h, PK04 Diversity Set (AID 1166).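 Also: cells grown under basal conditions without added stimulus.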 Particulars: RPMI8226 myeloma viability, higher = more signal.
Test [6] can be described thus: basal HepG2 mitochondrial membrane potential changes, profiling panel, cell-based, JC-1 fluorescence, 24 h, 100 nL compound (AID 1167). Particulars: higher = more signal.
Test [7] is described as follows: basal 3T3-L1 adipocyte mitochondrial potential changes, profiling panel, cell-based, JC-1 fluorescence, 3T3-L1 adipocytes, 24 h, 100 nL compound (AID 1168). The conditions noted are these: JC-1 mitochondrial fluorescence, higher = more signal, called active from +8 up or from −8 down.
Test [8] is described as follows: basal RPMI8226 mitochondrial membrane potential changes, profiling panel, cell-based, JC-1 fluorescence, 24 h, 100 nL compound (AID 1169). The conditions noted are these: RPMI8226 myeloma, JC-1 mitochondrial potential fluorescence, higher = more signal.
Test [9] is described as follows: basal MM1S mitochondrial membrane potential changes, profiling panel, cell-based, JC-1 fluorescence, 24 h, 100 nL compound (AID 1170). Particulars: higher = more signal.
A short description of test [10]: A549 lung cancer cell viability effects, profiling panel, resazurin fluorescence, 24 h, PK04 Diversity Set (AID 1171). The conditions noted are these: higher = more signal, called active from +8 up or from −8 down. (Resazurin is reduced to fluorescent resorufin, in cell work by metabolically active cells.)

Structures are written as SMILES. Active and inactive are the calls of the source.

This passage reports z-score results from PubChem BioAssay.
Also: test concentration not given here.

Regarding `Cc1c(NC(=O)/C(C#N)=C/c2ccccc2Cl)c(=O)n(-c2ccccc2)n1C`, the z-score in test [1] is 1.62; in [2] it was 0.228; in test [3] it was 1.02; in test [4], 0.867; in test [5], 1.52; in test [6], 0.771. Moreover, the z-score in test [7] is 1.14 (inactive); in [8], -0.0416; in [9], -1.04; in test [10] it was -0.357 (inactive).

On to `C=CCC(OC(C)=O)[C@@H]1[C@@H](N(Cc2cccc3ccccc23)C(=O)Cc2ccc(F)cc2)c2cc(OCCCO)ccc2N1C(=O)c1ccc(-c2ccccc2)cc1` (stereo not given in full), for which the z-score in test [1] was -0.546; in test [2] it was 0.905; in [3] it was 0.111; in test [4], 0.867; in [5] it was -0.61; in [6], 1.35. The z-score in test [7] was -0.389 (inactive); in test [8], -0.104; in test [9], 0.302; in test [10], 0.736 (inactive).

In the case of `C[C@]1(C(=O)NCC(F)(F)F)c2ccccc2C(=O)N(Cc2ccccc2)[C@H]1c1ccc(CO)cc1`, the z-score in test [1] was -0.431; in test [2], -0.2; in test [3] it was 0.57; in test [4] it was -0.503; in test [5], 0.514; in [6], 1.97. In addition, the z-score in test [7] is 0.113 (inactive); in test [8] it was 0.824; in [9], -1.07; in test [10], 0.0906 (inactive).

Take `O=C1O[C@H](c2ccccc2)[C@H](c2ccccc2)N2[C@H]1[C@@H](C(=O)O)[C@]1(C(=O)Nc3ccc(C#CC4(O)CCCCCC4)cc31)[C@H]2c1ccc(O)cc1`: the z-score is -0.167 in test [1]; 0.685 in [2]; -0.714 in test [3]; -0.217 in test [4]; 0.265 in test [5]; -0.482 in [6]. In addition, the z-score in [7] was -0.559 (inactive); in test [8] it was -0.0905; in test [9], -0.705; in [10], 0.976 (inactive).

Turning to `C=C(CCCC)C(=O)CC[C@H](OC(=O)c1ccccc1-c1ccccc1C(=O)O)c1ccccc1OCCO`, the z-score in [1] is 0.305; in test [2] it was 1.1; in test [3], -0.669; in [4], -3.38; in [5] it was -3.85; in [6] it was -0.309. Also, the z-score in [7] was 0.954 (inactive); in test [8] it was -0.873; in test [9] it was 0.311; in test [10], -0.22 (inactive).

On to `COc1ccc(C(O)C2C=CC3C(=O)N(c4ccccc4)C(=O)C3N2Nc2ccccc2F)cc1` (stereo not given), for which the z-score was -0.775 in [1]; 0.406 in test [2]; -0.596 in test [3]; -0.808 in test [4]; -2.08 in test [5]; -0.334 in [6]. The z-score in test [7] was -0.149 (inactive); in test [8], -0.288; in test [9], -0.855; in test [10], 0.21 (inactive).

On to `COC(=O)[C@@]1(Cc2ccccc2)[C@H]2c3cc(C(=O)N4CCCC4)n(CCSCCO)c3C[C@H]2CN1C(=O)c1ccccc1`, for which the z-score in [1] was -0.52; in [2] it was 0.629; in test [3], 0.422; in test [4], -0.451; in test [5] it was -0.874; in [6] it was 0.59. Moreover, the z-score is -1.19 (inactive) in [7], 0.26 in test [8], 0.0172 in [9] and -0.845 (inactive) in [10].

Take `O=C1OCCC=C[C@H]2OC34C=CCN(c5ccc(Cl)cc5)C(=O)[C@H]3N(CCCCCCO)C(=O)[C@@H]4C12` (stereo not given in full): the z-score in [1] was 1.26; in [2] it was -0.043; in [3], 1.21; in test [4], 1.69; in test [5], -1.1; in [6], 1. Moreover, the z-score in test [7] is 0.335 (inactive); in [8], -0.0541; in [9], 1.34; in test [10], 0.97 (inactive).

With `CC1(C)C(=O)C(c2ccccc2)=C2CN3C(=O)N(CCc4ccccc4)C(=O)C3(Cc3ccc(F)cc3)C=C21` (stereo not given), the z-score in test [1] was -0.767; in test [2], 0.366; in test [3] it was 0.184; in test [4], -1.24; in test [5], -1.81; in test [6], 0.39. Moreover, the z-score in test [7] is -1.91 (inactive); in test [8], -0.733; in test [9], -0.59; in test [10], -0.745 (inactive).

For the compound `[N-]=[N+]=Nc1ccccc1C[C@]1(C(=O)O)N=C(c2ccc(OCCCO)cc2)O[C@H]1c1ccccc1`, the z-score in test [1] is 0.855; in test [2], -0.221; in test [3], 1.28; in test [4] it was 0.565; in test [5], 0.272; in test [6], -0.924. For the same compound, the z-score in test [7] is -0.297 (inactive); in test [8], -0.954; in [9], -0.547; in [10] it was -0.605 (inactive).

With `Cc1cccc([C@H]2C[C@H]3C(I)=C[C@@H]2C(=O)[C@]32CO2)c1`, the z-score in test [1] was -0.985; in test [2] it was -0.176; in [3], -0.902; in test [4] it was -3.19; in [5] it was -3.12; in [6], -1.45. Also, the z-score in test [7] is 0.224 (inactive); in test [8] it was -0.889; in test [9], -0.753; in [10], -0.109 (inactive).

As for `O=C(NCC(O)CO)[C@@]1(CCS(=O)(=O)c2ccccc2)COC(c2ccc(OCCCO)cc2)=N1` (stereo not given in full), the z-score in test [1] was -0.696; in test [2], -0.0875; in test [3] it was 0.261; in test [4], -1.29; in test [5], -0.187; in [6] it was -0.341. For the same compound, the z-score in test [7] was -0.834 (inactive); in test [8], 0.747; in [9], -0.815; in test [10] it was 1.01 (inactive).

`COC(=O)[C@@]1(Cc2ccc(F)cc2)[C@H]2c3cc(C(=O)N4CCCC4)n(CC4CC4)c3C[C@H]2CN1C(=O)c1ccccc1`: the z-score is -0.393 in test [1]; 0.498 in test [2]; -0.713 in test [3]; -0.691 in test [4]; -2.11 in [5]; 1.62 in test [6]. The z-score is -1.07 (inactive) in test [7], -0.232 in test [8], -0.51 in test [9] and -0.665 (inactive) in test [10].

In the case of `COCCOC(=O)N1C(=O)[C@@]2(c3cc(C#CC4(O)CCCCCC4)ccc31)[C@H](C(=O)N1CCN(c3ncccn3)CC1)[C@H]1C(=O)O[C@H](c3ccccc3)[C@H](c3ccccc3)N1[C@@H]2c1ccccc1OCCO`, the z-score in [1] was -0.118; in [2], 0.481; in [3], -0.594; in test [4], -0.483; in test [5], -1.98; in test [6], -0.151. Moreover, the z-score in test [7] is 0.909 (inactive); in test [8], -0.288; in test [9], -0.589; in [10], -0.0171 (inactive).
